Growth inhibition and condensed nuclei data for 39 compounds are collected here from PubChem BioAssay AID771 (SRMLSC, 2007).

The experiment is described as follows: HT29 colon tumor cell growth inhibition, primary screen, imaging, high content imaging, 48 h, CellTiter-Glo (AID 771).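 For condensed nuclei: condensed means Hoechst nuclear area under control median minus 1.5 SD.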 The following applies: HCS imaging cell count, at 10 µM, stronger effect = higher value; for condensed nuclei: measured here: percent cells with condensed nuclei.
[1] abbreviates: measured here: ATP CellTiter-Glo viability inhibition.

Screen size: about 3,300 compounds; about 55 (2%) were called active.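 Rule for the calls: active = growth inhibition above 90%, meaning viable cell count by imaging cut by more than 90% versus vehicle controls; inactive = growth inhibition below 90%.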 Shown is part of a subset that was picked to be rich in actives.

For the compound `Fc1ccccc1-c1nc(NCCCN2CCOCC2)c2ccccc2n1`, the growth inhibition is 40% (inactive) and the condensed nuclei is 7.24%. In addition, the growth inhibition under setting [1] was 34.1%.
For `CCOc1ccc2nc(SCC(=O)Nc3ncccn3)[nH]c2c1` the same measures were -11.5% (inactive), 3.9% and 0%.
As to `CN=C1c2cc3c(Br)c(OC)ccc3n2CCN1C`, the growth inhibition is 13.5% (inactive) and the condensed nuclei was found to be 1.37%. Also, the growth inhibition under setting [1] is 20.4%.
For `Cc1cc(=O)oc(C)c1C(=O)N[C@@H]1CCCCNC1=O` the same measures were -26.2% (inactive), 2.68% and -3.89%.
The like results for `CCOC(=O)C1=C(c2ccccc2)NC(SCC(=O)Nc2ccccc2C)=C(C#N)C1c1ccco1` (stereo not drawn) were, in that order, 91% (active), 11% and 75.3%.
`CCN(CC)CCN1C(=O)C(=O)/C(=C(/O)c2c(C)[nH]c(C(=O)OC)c2C)C1c1ccccc1` (stereo not drawn): the growth inhibition is 29.2% (inactive) and the condensed nuclei was 11%. Under setting [1], the growth inhibition was 26.4%.
The like results for `CCOc1ccc(Cn2c(O)cc(=O)[nH]c2=O)cc1` were, in that order, -7.52% (inactive), 1.27% and -20.8%.
On to `C(=N\n1cnnc1)/c1cccc(Oc2ccccc2)c1`, for which the growth inhibition is -29.2% (inactive) and the condensed nuclei worked out at 2.95%. Moreover, the growth inhibition under setting [1] amounted to -4.38%.
In the case of `CCN(CC)c1ccc2cc(C(=O)Nc3ccccn3)c(=O)oc2c1`, the growth inhibition is -58.4% (inactive) and the condensed nuclei was found to be 2.18%. Under setting [1], the growth inhibition was -2.93%.
Consider `OCCNc1ncnc2c1c(-c1ccccc1)c(-c1ccccc1)n2Cc1ccco1`, for which the growth inhibition was 37.6% (inactive) and the condensed nuclei came to 3.02%. Also, the growth inhibition under setting [1] was determined as 15.3%.
Turning to `CC(=O)/C=C(\C)NCCNc1c(F)c(F)c(CO)c(F)c1F`, the growth inhibition is 23.4% (inactive) and the condensed nuclei is 1.42%. Besides, the growth inhibition under setting [1] was 0.5%.
With `OCCN1CCN(CCCN2c3ccccc3Sc3ccc(Cl)cc32)CC1`, the growth inhibition is 84.9% (inactive) and the condensed nuclei stood at 46.7%.
Turning to `CN1CCN(CCC(=O)N2c3ccccc3Sc3ccc(Cl)cc32)CC1`, the growth inhibition is 55.5% (inactive) and the condensed nuclei came to 2.4%. In addition, under setting [1], the growth inhibition is -11.6%.
For the compound `Fc1ccc2[nH]c3c(N4CCSCC4)ncnc3c2c1`, the growth inhibition was 38.7% (inactive) and the condensed nuclei came to 4.52%. Moreover, the growth inhibition under setting [1] was 37.9%.
For the compound `C=CCOC(=O)C1=C(C)NC(SCC(=O)Nc2ccc(C)c(Cl)c2)=C(C#N)C1c1ccco1` (stereo not drawn), the growth inhibition was 91.3% (active) and the condensed nuclei was 8.14%. Besides, the growth inhibition under setting [1] turned out to be 45.8%.
For `COc1ccc(-n2ncc3c(Nc4cccc(C)c4)ncnc32)cc1` the same measures were 30.6% (inactive), 3.63% and -2.53%.
For `COC(=O)c1cc(Br)c(=O)n(Cc2ccco2)c1`, the growth inhibition was 48.5% (inactive) and the condensed nuclei is 2.45%. Further, the growth inhibition under setting [1] came out at -15.8%.
For the compound `CCOC(=O)c1[nH]c2ccc(F)cc2c1N=C(C)N(CC)CC`, the growth inhibition was -6.13% (inactive) and the condensed nuclei was 2.07%. Also, under setting [1], the growth inhibition is -22.6%.
As for `CC(=O)c1ccc(O)c(CO)c1`, the growth inhibition was -13.1% (inactive) and the condensed nuclei amounted to 2.86%. Also, under setting [1], the growth inhibition amounted to -11.8%.
`O=C(NCCN1CCCCC1)/C(=N\O)c1ccccc1`: the growth inhibition was -0.27% (inactive) and the condensed nuclei is 1.08%. For the same compound, the growth inhibition under setting [1] was -18.5%.
Take `CCN(CC)C(=O)CSC1=C(C#N)C(c2ccco2)C(C(=O)OCCOC)=C(C)N1` (stereo not drawn): the growth inhibition was 25.5% (inactive) and the condensed nuclei turned out to be 3.61%. Further, the growth inhibition under setting [1] was determined as 20.6%.
On to `CCCOc1ccc2nc(NC(=O)OC)[nH]c2c1`, for which the growth inhibition was 78.7% (inactive) and the condensed nuclei amounted to 35.7%.
For `CNCCCN1c2ccccc2CCc2ccccc21` the same measures were 95.8% (active) and 13.8%.
With `N#CC1=C(SCC(=O)c2ccccc2)NC2=C(C(=O)CCC2)C1c1ccco1` (stereo not drawn), the growth inhibition is 94.2% (active) and the condensed nuclei turned out to be 25.7%. For the same compound, the growth inhibition under setting [1] is 71.1%.
As to `CN(C)CC(O)COc1ccc(C(C)(C)c2ccc(OCC(O)CN(C)C)cc2)cc1` (stereo not drawn), the growth inhibition is 99.1% (active) and the condensed nuclei was determined as 29.1%. Further, the growth inhibition under setting [1] is 95.7%.
For `CCN(CC)c1ccc(-c2nn3c(-c4cccnc4)nnc3s2)cc1`, the growth inhibition is 90.1% (active) and the condensed nuclei worked out at 4.92%. For the same compound, the growth inhibition under setting [1] worked out at 75%.
Regarding `O=C(CCN1CCc2ccccc2CC1)c1ccc2c(c1)OCCO2`, the growth inhibition was 18.3% (inactive) and the condensed nuclei is 1.32%. In addition, the growth inhibition under setting [1] worked out at 14.1%.
On to `COc1ccccc1Nc1ncnc2c1cnn2-c1cccc(C)c1`, for which the growth inhibition is 30.4% (inactive) and the condensed nuclei amounted to 2.98%. For the same compound, the growth inhibition under setting [1] is -0.29%.
For the compound `Cc1occc1C(=O)OCC(=O)Nc1ccc(F)cc1`, the growth inhibition was 41.9% (inactive) and the condensed nuclei was 4.91%. In addition, under setting [1], the growth inhibition was 18.1%.
On to `Cc1ccc(NC(=O)c2cc(N3CCOCC3)nc3ccccc23)cc1`, for which the growth inhibition was 52% (inactive) and the condensed nuclei amounted to 7.65%. Also, the growth inhibition under setting [1] was 31.6%.
Consider `CC(C)CNC(=O)c1c(N)n(/N=C/c2ccccn2)c2nc3ccccc3nc12`, for which the growth inhibition is -40% (inactive) and the condensed nuclei turned out to be 2.54%. Further, under setting [1], the growth inhibition was -5.64%.
The like results for `Cc1ccc2nc(NCc3ccccc3)[nH]c2c1` were, in that order, 87.6% (inactive), 19.4% and 67.4%.
For the compound `CCc1[nH]nc2c1C(c1ccc(Br)s1)C(C#N)=C(N)O2` (stereo not drawn), the growth inhibition was 61% (inactive) and the condensed nuclei is 4.86%. Further, the growth inhibition under setting [1] turned out to be 16.8%.
For `CCN(CC)CCOC(=O)C1(c2ccc(OC)c(OC)c2)CCCC1` the same measures were -76.7% (inactive), 1.64% and -5.14%.
The like results for `CCN1CCc2c(C#N)c(NCc3ccccc3)nc(N(CC)CC)c2C1` were, in that order, -3.81% (inactive), 2.33% and -0.65%.
Turning to `C=C1[C@@H](C)C2[C@H](Cc3ccccc3)NC(=O)[C@]23OC(=O)CC[C@H](O)CCC[C@H](C)C/C=C/[C@H]3[C@@H]1O` (stereo partly drawn), the growth inhibition was 92.4% (active) and the condensed nuclei stood at 18.2%.
In the case of `COc1cc2nc(-c3ccccc3)nc(N3CCCC3)c2cc1OC`, the growth inhibition was 27.7% (inactive) and the condensed nuclei is 2.25%. In addition, the growth inhibition under setting [1] amounted to 3.73%.
As for `CNC(=O)Nc1cccc(NC(=O)NC)n1`, the growth inhibition is 24.6% (inactive) and the condensed nuclei is 0.95%. Moreover, under setting [1], the growth inhibition is 6.59%.
In the case of `COc1ccccc1-n1c(=O)c2c3c(sc2n2c(SC(C)C)nnc12)CCC3`, the growth inhibition was -4.74% (inactive) and the condensed nuclei stood at 3.08%. For the same compound, the growth inhibition under setting [1] stood at -1.5%.
